A number with no mark means an inactive call. Where a call stands in place of a potency, no number is given. Active and inactive are the calls of the source. Calls come from the whole dose curve.
Molecular target: Gonadotropin-releasing hormone receptor (Homo sapiens) (UniProt P30968)
Experiment: Human gonadotropin-releasing hormone receptor (GnRHR) small molecule agonists, calcium flux assay in GnRHR-HEK293 cells (AID 1920063); note: nearly all actives have a fitted effect of over 35% in size
Conditions: calcium flux fluorescence, agonist mode; series mostly up to 57.6 µM
How it was run: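 Cells: HEK293 stably expressing human GnRHR. Steps: overnight (18 h) culture, 1 h calcium dye loading at 37 C, compound addition, kinetic fluorescence read at 480/540 nm. Each compound tested at 15 concentrations in triplicate.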

Sequence of Gonadotropin-releasing hormone receptor (Homo sapiens) (P30968 whole entry, looked up): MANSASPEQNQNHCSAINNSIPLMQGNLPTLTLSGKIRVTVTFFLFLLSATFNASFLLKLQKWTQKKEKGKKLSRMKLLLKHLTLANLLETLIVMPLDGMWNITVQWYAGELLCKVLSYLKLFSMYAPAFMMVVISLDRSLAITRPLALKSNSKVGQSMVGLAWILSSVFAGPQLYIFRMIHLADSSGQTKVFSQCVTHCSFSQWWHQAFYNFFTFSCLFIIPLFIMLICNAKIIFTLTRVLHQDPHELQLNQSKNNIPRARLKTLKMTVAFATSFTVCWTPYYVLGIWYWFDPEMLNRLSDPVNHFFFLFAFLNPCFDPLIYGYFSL

SMILES: CCCCCN=C(N)N/N=C/c1c[nH]c2ccc(OC)cc12
- Potency: inactive

SMILES: C[C@@H]1C[C@H]2[C@@H]3CCC4=CC(=O)C=C[C@]4(C)[C@@]3(F)[C@@H](O)C[C@]2(C)[C@H]1C(=O)CO
- Potency: inactive

SMILES: O=C(/C=C/c1ccccc1)OC/C=C/c1ccccc1
- Potency: inactive

SMILES: CCCCOc1cc(C(=O)OCCN(CC)CC)ccc1N
- Potency: inactive

SMILES: CC(CC1c2ccccc2CCc2ccccc21)CN(C)C (stereo unspecified)
- Potency: inactive

SMILES: CN(C)CCOC1=Cc2ccccc2Sc2ccc(Cl)cc21
- Potency: inactive

SMILES: CNC(=O)c1ccccc1Sc1ccc2c(/C=C/c3ccccn3)n[nH]c2c1
- Potency: inactive

SMILES: Nc1ccc(S(=O)(=O)Nc2ccccc2)cc1
- Potency: inactive

SMILES: CC(C)CCCC(C)(C)O
- Potency: inactive

SMILES: O=S(=O)(c1ccccc1)c1ccc(Cl)cc1
- Potency: inactive

SMILES: CCCCCCCCCCCCCCCCCC#N
- Potency: inactive

SMILES: Cc1nc2ccc(Cl)cc2[nH]1
- Potency: inactive

SMILES: NC(=O)c1ccccc1[N+](=O)[O-]
- Potency: inactive

SMILES: O=C(O)c1ccc2c(c1)nc(C(=O)NC1CCN(C3CC3)CC1)n2Cc1cc(-c2ccc(Cl)s2)on1
- activity change: -0.0073% [at 11.8 µM, stronger effect = higher value]

SMILES: COc1ccc(/C(C)=C/C(=O)O)c(OC)c1
- Potency: inactive

SMILES: CCC(CO)(CO)COCC(CC)(CO)CO
- Potency: inactive

SMILES: Nc1c(CC(=O)O)cccc1C(=O)c1ccc(Br)cc1
- Potency: inactive

SMILES: CC(C)(O)c1ccccc1CC[C@@H](SCC1(CC(=O)O)CC1)c1cccc(/C=C/c2ccc3ccc(Cl)cc3n2)c1
- Potency: inactive

SMILES: COc1ccc2c(c1)C(=O)N(CCc1ccc(S(=O)(=O)NC(=O)NC3CCCCC3)cc1)C(=O)C2(C)C
- Potency: inactive

SMILES: Nc1cccc(S(=O)(=O)O)c1
- Potency: inactive

SMILES: CCNC(=O)C1CC(C)CCC1C(C)C (stereo unspecified)
- Potency: inactive

SMILES: O=C(O)C(=O)Cc1c[nH]c2ccccc12
- Potency: inactive

SMILES: C[C@H]1O[C@@H](n2cc(F)c(=O)[nH]c2=O)[C@H](O)[C@@H]1O
- Potency: inactive

SMILES: O=C(CCCN1CCN(c2ccccn2)CC1)c1ccc(F)cc1
- Potency: inactive

SMILES: COc1ccc([C@@H]2Sc3ccccc3NC(=O)[C@@H]2O)cc1
- Potency: inactive

SMILES: CC1=C(C)C(=O)C(C(CCCCCC(=O)O)c2ccccc2)=C(C)C1=O (stereo unspecified)
- Potency: inactive

From PubChem BioAssay (Tox21)
